Screening data as filed in PubChem BioAssay.
Sampled rows, rich in hits. Any-hit rate of the full collection: about 7.3%.
NPC1 prom act: qHTS Assay for NPC1 Promoter Activators; Potency, µM (series often up to 9.22 µM), without a hit: at the highest dose activation, hits mostly activators; hit rate 2.4% among 320,000; Huh7 NPC1 promoter luciferase reporter, 24 h; further: % of control where 0% means no effect; nearly all actives have a fitted effect of over 60% in size
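Luciferase expression driven by the NPC1 promoter was measured in stably transfected Huh7 cells after a 24 h compound incubation, using a luciferase reagent and a luminescence read.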
Luc counter: Counterscreen for Luciferase (Kinase-Glo TM) Inhibition. Kinase-Glo luciferase, ATP luminescence, 8 min. hit rate 0.28% among 200,000. Potency, µM (series often up to 38.3 µM), for the others: top-dose activity change, negative = inhibition, hits mostly inhibitors. AID 1379, 2008. Luciferin 4-monooxygenase (Photuris pensylvanica), Q27757; further: on the % scale 0 is the no-effect control and ±100 the full control effect; nearly all actives have a fitted effect of over 60% in size
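Substrate mix (final 50 mM imidazole pH 7.2, 50 mM KCl, 7 mM MgCl2, 10 uM ATP, 0.01% Tween 20, 0.05% BSA) plus pin-tool compound, then Kinase-Glo detection mix; 8 min ambient, luminescence read.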
FLuc counter: qHTS profiling assay for firefly luciferase inhibitor/activator using purifed enzyme and Km concentrations of substrates (counterscreen for miR-21 project). Luciferin 4-monooxygenase (Photinus pyralis), P08659. purified FLuc, Km substrates, luminescence inhibition. Potency, µM (top dose mostly 57.5 µM), for inactives: top-dose activity change, negative = inhibition, most hits filed as inhibitors. hit rate 6.9% among 360,000;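 further: plate controls were vehicle for no effect and reference inhibitor for full effect; nearly all actives have a fitted effect of over 55% in size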
Target sequence (P08659 whole entry, looked up): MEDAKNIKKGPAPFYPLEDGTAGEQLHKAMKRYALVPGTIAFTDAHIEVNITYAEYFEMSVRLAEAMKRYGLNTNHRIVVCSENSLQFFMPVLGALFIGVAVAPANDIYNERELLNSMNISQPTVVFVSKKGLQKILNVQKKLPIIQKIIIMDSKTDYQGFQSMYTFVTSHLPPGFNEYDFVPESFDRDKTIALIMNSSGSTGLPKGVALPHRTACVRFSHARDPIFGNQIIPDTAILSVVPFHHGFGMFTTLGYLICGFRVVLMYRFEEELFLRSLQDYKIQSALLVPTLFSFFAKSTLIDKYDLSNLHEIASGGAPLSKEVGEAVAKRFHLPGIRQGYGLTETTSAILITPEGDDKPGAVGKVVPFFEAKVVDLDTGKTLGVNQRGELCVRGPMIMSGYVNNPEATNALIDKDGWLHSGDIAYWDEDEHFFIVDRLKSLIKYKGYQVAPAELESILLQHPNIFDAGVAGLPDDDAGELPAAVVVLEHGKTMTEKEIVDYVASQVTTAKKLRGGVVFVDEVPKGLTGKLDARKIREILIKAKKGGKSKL
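Purified P. pyralis luciferase (10nM final) with 10uM D-luciferin and 10uM ATP (Km levels) in 50mM Tris acetate pH 7.5, 10mM Mg acetate, 0.01% Tween-20, 0.05% BSA; qHTS 6-point titration, ~60 µM downward; luminescence read.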
SMN2 splice up: qHTS Assay for Enhancers of SMN2 Splice Variant Expression; AID 1458, 2008; hit rate 2.8% among 210,000; Potency, µM (highest dose often 46.1 µM), for inactives: top-dose activity change, positive = activation, actives largely listed as activators; HEK293 SMN2-luciferase splicing reporter, luminescence, 30-36 h; further: % of control where 0% means no effect; nearly all actives have a fitted effect of over 55% in size
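qHTS luciferase splicing reporter: luminescence rises when SMN2 exon 7 is included in transfected HEK293 cells. Compound exposure lasted 30-36 h at 37C, with 4.5 mM final sodium butyrate as control, followed by a ONE-Glo read.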
ELG1 genotox: qHTS screen for small molecules that induce genotoxicity in human embryonic kidney (HEK293T) cells expressing luciferase-tagged ELG1; HEK293T ELG1-luciferase reporter, luminescence, 16 h; Potency, µM (top dose mostly 46 µM), without a hit: at the highest dose activity change, positive = activation, hits mostly activators; hit rate 1.3% among 330,000; further: % of control where 0% means no effect; nearly all actives have a fitted effect of over 60% in size
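Quantitative HTS format in 1536-well plates. HEK293T ELG1-luciferase reporter cells receive test compound and are incubated 16 hr at 37 °C, 5% CO2; ONE-Glo added, 30 min room temperature, then luminescence read.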
Rab9 prom act: qHTS Assay for Rab9 Promoter Activators; Huh7 Rab9 promoter-luciferase reporter, luminescence, 24 h; Potency, µM (doses to about 9.22 µM), for inactives: top-dose activation, negative = inhibition, actives largely listed as activators; hit rate 2.8% among 320,000; AID 485297, 2010; further: % of control where 0% means no effect; nearly all actives have a fitted effect of over 60% in size
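Measured in stably transfected Huh7 cells bearing a Rab9 promoter–luciferase construct: 24 h compound treatment at 37 °C, followed by luminescence detection.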
* marks the source's active call; other numbers are inactive results; ? = inconclusive; . = no result given; [ ] = remark or other dose. The call rests on the fitted dose curve; in most records, active means well fitted curve in the direction sought with a large enough effect; inconclusive means small, poorly fitted or top-dose-only effect, or another doubt; inactive means no such curve, though single readings can be large; an effect the other way counts as inactive or inconclusive. Potency means the concentration at half of the fitted maximal effect.

SMILES	NPC1 prom act	Luc counter	FLuc counter	SMN2 splice up	ELG1 genotox	Rab9 prom act
Cc1cnc(C(=O)Nc2nccs2)cn1	?	-30%	?	8%	24%	3.2µM*
O=C(Nc1nc(-c2ccco2)cs1)c1ccccc1	?	0%	11µM*	7%	?	?
COc1ccc(C(O)c2ncc(C(F)(F)F)cc2Cl)cc1 (stereo not drawn)	2%	.	1%	.	0%	-3%
COc1ccc(-c2c(C)nc3c(-c4ccsc4)cnn3c2N)cc1	0.32µM*	.	0.6µM*	.	1.8µM*	0.25µM*
COc1ccc(NC(=O)CN2C(=O)CSC(C)C2=O)c(OC)c1 (stereo not drawn)	-3%	0%	1%	-4%	-2%	0%
CCN1C(=O)/C(=C/c2cnn(CC)c2C)SC1=S	1%	-4%	?	-4%	?	1%
CCc1ccc(Nc2nnc(SC3CCOC3=O)s2)cc1 (stereo not drawn)	-1%	3%	21µM*	3%	4%	-5%
COc1ccc2nc(Nc3ccc4c(c3)OCO4)sc2c1	?	-7%	?	?	5.8µM*	4.5µM*
O=[N+]([O-])c1c(Nc2ccc(O)cc2)cc(N2CCOCC2)c2nonc12	-4%	-2%	-7%	-23%	-4%	-11%
COC(=O)c1ccccc1NC(=O)c1oc2ccc3c(c2c1C)C(=O)CC(C)(C)O3	.	.	5.4µM*	.	.	.
CC(C)CCNC(=O)C(=O)Nc1ccccc1	3.5µM*	-8%	?	?	?	1.6µM*
O=C(CCS(=O)(=O)c1ccccc1)Nc1nc2ccc(F)cc2s1	4%	.	3%	.	-2%	-4%
COc1cc(Br)c(-c2sc(Nc3ccccc3)n[n+]2-c2ccc(F)cc2)cc1OC	-1%	.	-21%	.	3%	0%
Cc1ccc(C)c(Nc2c(F)c(F)c(F)c(F)c2C(=O)O)c1	0%	3%	15µM*	-2%	5%	-2%
CCOC(=O)c1ccc(NC(=O)Nc2ccc(OC)c(OC)c2)cc1	1%	-3%	?	-4%	-13%	-3%
O=C(NNc1nc(-c2ccc(Br)cc2)cs1)c1ccco1	15%	0%	8.5µM*	-27%	?	?
COCCOC(=O)c1[nH]c2c(c1C)C(=O)CC(c1ccccc1)C2 (stereo not drawn)	-15%	1%	0%	-16%	8%	-11%
CN(C)c1nc(N(C)C)nc(N2CC(=O)N(c3ccccc3)C2=N)n1	-2%	-2%	1%	5%	0%	-6%
COc1ccc(OCCSc2ncn[nH]2)cc1	?	-4%	13µM*	.	13%	?
COc1ccc(-c2nc3cc(NC(=O)COc4ccc(C)c(C)c4)ccc3o2)cc1	.	.	6%	.	.	.
O=C(CSc1nnc(-c2ccco2)n1Cc1ccccc1)OC1CCCCC1	?	-5%	9.5µM*	?	?	3.2µM*
O=C(NC1=NCCS1)c1cc(-c2cccc(Br)c2)nc2ccccc12	2%	-2%	11µM*	-38%	-4%	-1%
COc1cc(C(=O)N/N=C/c2cn(Cc3ccccc3)c3ccccc23)ccc1O	2%	.	17µM*	.	1%	0%
Cc1nc2ccc(C(=O)Nc3ccc4nc[nH]c4c3)cc2[nH]1	1%	.	?	.	-2%	-4%
CCOc1ccc(-c2csc(NC(=O)c3ccco3)n2)cc1	24%	.	12µM*	.	?	?
SMILES	NPC1 prom act	Luc counter	FLuc counter	SMN2 splice up	ELG1 genotox	Rab9 prom act
NNC(=O)CN(CCc1ccccc1)S(=O)(=O)c1ccc(Cl)cc1	0%	4%	-1%	-9%	-2%	-2%
OCCN1CN=C(Nc2nc3ccccc3o2)NC1	-1%	0%	0%	4%	2%	-2%
COc1cccc(-c2cc(C(F)(F)F)n3nc(C(=O)N4CCCCC4c4cccnc4)cc3n2)c1 (stereo not drawn)	-8%	-4%	15µM*	-49%	-13%	-10%
COCc1cc(C)nc(SCc2nc3ccccc3c(=O)[nH]2)c1C#N	-1%	1%	-11%	.	7%	-2%
O=C(COC(=O)c1cccnc1Cl)c1cccc(Cl)c1	2%	-4%	13µM*	-4%	11%	17%
CCOc1ccc(NC(=O)CNC(=O)Cc2ccccc2)cc1	1%	.	5%	.	2%	2%
COc1ccc(C2=Nn3c(nnc3-c3ccncc3)SC2)cc1OC	-3%	-2%	1%	10µM*	15%	-5%
Cc1ccc(NC(=O)c2ccc(COc3ccccc3[N+](=O)[O-])o2)nc1	2%	.	?	.	1%	-2%
Cn1c(-c2ccccc2)c(/C=N/NC(=O)c2ccc(O)cc2)c2ccccc21	?	.	0.95µM*	.	?	?
CNc1nc(N)nc(-c2cc(Cl)ccc2OC)n1	1%	-1%	1%	.	0%	-11%
COc1ccc(S(=O)(=O)c2cnc(SCC(=O)Nc3cc(F)ccc3C)[nH]c2=O)cc1Cl	.	.	9.5µM*	-8%	.	.
CC(=O)Cc1nsc(Nc2ccc3c(c2)OCCO3)n1	3.5µM*	-20%	24µM*	13µM*	?	4µM*
CCN(C(=O)c1cc2cc3ccc(OC)cc3nc2o1)c1cccc(C)c1	.	.	-17%	-4%	.	.
Nc1ccc(-c2nc3c(Cl)cc(N)cc3[nH]2)cc1	-26%	-16%	21µM*	-26%	-4%	-13%
Cc1ccc(N(C)S(=O)(=O)c2cccc(C(=O)Nc3nc4ccccc4[nH]3)c2)cc1	8%	-2%	-18%	-57%	-5%	-4%
O=C(O)c1ccccc1C(=O)c1ccc(Cl)cc1	4%	.	-2%	.	-3%	-5%
O=C(Nc1ccccn1)c1ccc2c(c1)OCO2	3.2µM*	11µM*	12µM*	11µM*	?	1.3µM*
Cc1cnc(C(=O)OCC(=O)c2ccccc2)cn1	-2%	.	?	.	3%	-1%
CCCOc1ccc(N2CC(C(=O)Nc3cccc(Cl)c3Cl)CC2=O)cc1 (stereo not drawn)	.	.	-1%	13%	.	.
C=CCSc1nn2c(=O)c3ccccc3nc2s1	2.5µM*	-12%	13µM*	?	?	3.2µM*
